Assay [1] is described as follows: yeast TOR pathway RPL19A-GFP modulators, primary screen, cell-based, S. cerevisiae, multiplex flow cytometry (AID 1862; in the data active = percent of DMSO control GFP below about 86%;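 note: lower values mimic rapamycin by blocking the RPL19A rise seen in DMSO cells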). As to conditions: S. cerevisiae RPL19A-GFP strain, flow cytometry fluorescence, 3 h; at 10 µM; stronger effect = lower value.
Assay [2] in a line: modulators of MEP2-GFP levels in yeast, primary screen, S. cerevisiae, multiplex flow cytometry (AID 1867).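 Note: median GFP channel fluorescence of barcode-gated MEP2-GFP cells measured by flow cytometry.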 The conditions noted are these: S. cerevisiae MEP2-GFP strain, 3 h, at 10 µM, stronger effect = higher value, 100% means same as DMSO wells. (In general: Flow cytometry measures light scatter and fluorescence of single cells or particles in a stream.)
The nature of assay [3]: modulators of CIT2-GFP expression in yeast, primary screen, S. cerevisiae, GFP fusion, multiplex flow cytometry (AID 1870;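 active = percent response above a set limit, the screen-wide mean plus 3 SD, cut at about 130% in these data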;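 note: barcoded CIT2-GFP strain pooled with four other GFP strains with rapamycin as positive control; median GFP fluorescence per well over plate mean of DMSO wells so 100% = DMSO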). The conditions noted are these: 3 h, at 10 µM, stronger effect = higher value.
The nature of assay [4]: modulators of LAP4-GFP expression in yeast, primary screen, S. cerevisiae, multiplex flow cytometry (AID 1873;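 active = GFP signal, as percent of the solvent control, above the screen mean plus 3 SD, about 149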). As to conditions: 3 h, at 10 µM, stronger effect = higher value.
Assay [5] in a line: modulators of AGP1-GFP expression in yeast TOR pathway, primary screen, cell-based, multiplex flow cytometry, S. cerevisiae (AID 1887;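 active = GFP signal above the screen-wide mean plus 3 SD, that is over about 124.5% of the solvent control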;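 note: AGP1-GFP fusion strain of S. cerevisiae within a five-strain barcoded multiplex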). As to conditions: 3 h, at 10 µM, stronger effect = higher value.
A short description of assay [6]: inhibitors of CD8+ T cell-vesicle binding, pilot screen, LFA-1/ICAM-1 modulator project, MLPCN validation set, flow cytometry (AID 2523;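 active = response below a set limit, under 55% cells CD8-positive and vesicle-bound, and CD8 cells' 90th-percentile brightness under 279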;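 for vesicle binding response: mean PE anti-B7-1 fluorescence of CD8+ cells relative to row control; 100% = QL9-loaded vesicles with DMSO vehicle in the same plate row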). As to conditions: 2C mouse CD8+ T cells, at 7 µM, stronger effect = lower value; double positive events: measured here: CD8+/vesicle+ event percentage.
The target in assay [7] is Integrin beta-1 (Homo sapiens) + Integrin alpha-4 (Homo sapiens) (UniProt P13612+P05556). In words: inhibition of HUTS-21 binding to VLA-4, pilot screen, VLA-4 allosteric modulator project, U937 cells, HUTS-21 mAb, flow cytometry, validation set (AID 2674;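 active = inhibition above 50%, about 3 SD of the validation set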;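 note: antibody binding induced by the VLA-4 ligand LDV present at three times its Kd; 0% = LDV ligand with antibody and no compound and 100% = antibody without LDV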). As to conditions: HUTS-21 LIBS mAb binding, at 6.7 µM, stronger effect = higher value, binding induced by LDV ligand.
The nature of assay [8]: superoxide lowering in aged yeast cells, pilot screen, validation compound set (AID 2706;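 active = superoxide response below 65% of plate, a cut near 3 SD across the whole screen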;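 note: yeast exposed to compound for one week at 30 degrees C before staining; 100% = mean of all compound wells on the same plate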). The conditions noted are these: S. cerevisiae aging, superoxide DHE fluorescence; at 10 µM; stronger effect = lower value.
The target in assay [9] is Beta-adrenergic receptor kinase 1 (Homo sapiens) (UniProt P25098). In words: GRK2 binders displacing RNA aptamer, biochemical, validation, human GRK2, bead flow cytometry (AID 488806;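 active = aptamer binding inhibition above 30%, about 3 SD of noise from non-fluorescent compounds; inactive = inhibition at or below 30%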). The conditions noted are these: bead-bound GRK2, FAM-aptamer displacement, at 10 µM, stronger effect = higher value.
The target of assay [10] is Beta-2 adrenergic receptor (Homo sapiens) (UniProt P07550). In words: beta2AR agonists driving receptor internalization, pilot screen, cell-based, FAP fluorogen, flow cytometry, validation set (AID 504459;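 active = percent response above 42, roughly 3 SD of non-fluorescent test compounds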;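 note: agonist-driven loss of surface beta2AR via internalization measured by FAP dye flow cytometry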). As to conditions: Am2.2-beta2AR cells, FAP surface receptor flow cytometry; at 10 µM; stronger effect = higher value.
For assay [11], the target named is AP-2 complex subunit beta (Homo sapiens) (UniProt P63010). In words: inhibitors of arrestin peptide binding to AP2, pilot screen, biochemical, validation set, GST-AP2 beads, flow cytometry (AID 504541;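 active = inhibition above 54%, about 3 SD of non-fluorescent compounds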;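 note: AP2 carries R879A mutation and is captured from E. coli lysate; bead-bound FITC arrestin peptide fluorescence measuring arrestin peptide binding to AP2; 0% = DMSO wells and 100% = excess unlabeled arrestin peptide control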). As to conditions: FITC arrestin peptide, at 10 µM, stronger effect = higher value, AP2 beta2 appendage fragment, R879A mutant.
A short description of assay [12]: yeast V-ATPase proton transport modulators, S. cerevisiae, pHLuorin, HTS validation (AID 504600; in the data active = response above about 15%;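 note: plate controls were DMSO for no effect and reference compound for full effect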). As to conditions: S. cerevisiae pHLuorin cytosolic pH, at 10 µM, stronger effect = higher value.
Assay [13] deals with anti-desmoglein-3 scFv antibody binding to human DSG3. In words: inhibitors of anti-DSG3 scFv binding to DSG3, pilot screen, biochemical, validation compound set, bead-based, flow cytometry (AID 588368;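 active = binding below the plate cutoff, the plate median minus 3 SD, with a reading above zero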;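 note: signal is the median channel fluorescence of bead-bound GFP antibody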). As to conditions: Protein G beads, DSG3-Fc, scFv-GFP binding, at 10 µM, stronger effect = lower value.
Assay [14] is described as follows: inhibitors of fungal efflux pumps CDR1, CDR2, MDR1, pilot screen, validation compound set, multiplex, phenotypic (AID 588506;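 active = efflux inhibition above 0.42, the validation set average plus 4 SD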;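 note: Nile Red retained in cells so higher fluorescence means more efflux inhibition; 0 = negative control wells and 1 = enniatin B 25 µM full block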). As to conditions: S. cerevisiae pump-expressing triplex, Nile Red efflux flow cytometry; at 10 µM; stronger effect = higher value; the pumps come from Candida albicans.
For assay [15], the target named is ATP-binding cassette sub-family B member 6 (Homo sapiens) (UniProt Q9NP58). In words: ABCB6 transporter inhibitors, pilot screen, K562-ABCB6 cells, flow cytometry, validation set (AID 588550;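 active = inhibition above the screen-wide mean plus 3 SD, about 51%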;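 note: 0% = DMSO wells and 100% = benzethonium chloride 70 µM positive control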). As to conditions: K562-ABCB6 porphyrin accumulation, 1 h, at 10 µM, stronger effect = higher value.
Assay [16] is described as follows: promoters of myeloid differentiation in arrested cells, primary screen, cell-based, GFP/MAC1 double positive, flow cytometry, validation set (AID 588685;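 active = differentiation response of at least 50%, scaled between solvent and reference control, from cells with both markers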;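 note: compound exposure lasts four days before antibody staining and flow analysis; 0% = DMSO wells and 100% = 5 µM fulvestrant positive control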). As to conditions: ER-HoxA9 marrow cells, stronger effect = higher value, normalized: vehicle 0, fulvestrant 100.

Results filed as inconclusive are left out. Activity calls are given as the source filed them.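 Rule for the calls, unless noted: active = GFP response, as percent of the DMSO control, above the screen-wide mean plus 3 SD, about 139; inconclusive = no response measured because the compound's own fluorescence interfered; inactive = the rest.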

Sequence of Beta-2 adrenergic receptor (Homo sapiens) (P07550 whole entry, looked up): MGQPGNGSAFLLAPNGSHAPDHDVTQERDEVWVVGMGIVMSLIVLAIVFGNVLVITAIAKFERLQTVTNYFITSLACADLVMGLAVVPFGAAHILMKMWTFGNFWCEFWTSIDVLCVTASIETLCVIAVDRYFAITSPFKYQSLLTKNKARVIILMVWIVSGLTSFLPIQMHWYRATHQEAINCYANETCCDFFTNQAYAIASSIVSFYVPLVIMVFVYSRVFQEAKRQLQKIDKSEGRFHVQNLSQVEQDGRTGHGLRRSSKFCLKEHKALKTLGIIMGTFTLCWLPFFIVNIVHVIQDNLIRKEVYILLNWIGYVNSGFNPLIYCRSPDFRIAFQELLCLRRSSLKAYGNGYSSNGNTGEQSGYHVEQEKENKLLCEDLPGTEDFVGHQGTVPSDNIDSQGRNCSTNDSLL
Sequence of ATP-binding cassette sub-family B member 6 (Homo sapiens) (Q9NP58 whole entry, looked up): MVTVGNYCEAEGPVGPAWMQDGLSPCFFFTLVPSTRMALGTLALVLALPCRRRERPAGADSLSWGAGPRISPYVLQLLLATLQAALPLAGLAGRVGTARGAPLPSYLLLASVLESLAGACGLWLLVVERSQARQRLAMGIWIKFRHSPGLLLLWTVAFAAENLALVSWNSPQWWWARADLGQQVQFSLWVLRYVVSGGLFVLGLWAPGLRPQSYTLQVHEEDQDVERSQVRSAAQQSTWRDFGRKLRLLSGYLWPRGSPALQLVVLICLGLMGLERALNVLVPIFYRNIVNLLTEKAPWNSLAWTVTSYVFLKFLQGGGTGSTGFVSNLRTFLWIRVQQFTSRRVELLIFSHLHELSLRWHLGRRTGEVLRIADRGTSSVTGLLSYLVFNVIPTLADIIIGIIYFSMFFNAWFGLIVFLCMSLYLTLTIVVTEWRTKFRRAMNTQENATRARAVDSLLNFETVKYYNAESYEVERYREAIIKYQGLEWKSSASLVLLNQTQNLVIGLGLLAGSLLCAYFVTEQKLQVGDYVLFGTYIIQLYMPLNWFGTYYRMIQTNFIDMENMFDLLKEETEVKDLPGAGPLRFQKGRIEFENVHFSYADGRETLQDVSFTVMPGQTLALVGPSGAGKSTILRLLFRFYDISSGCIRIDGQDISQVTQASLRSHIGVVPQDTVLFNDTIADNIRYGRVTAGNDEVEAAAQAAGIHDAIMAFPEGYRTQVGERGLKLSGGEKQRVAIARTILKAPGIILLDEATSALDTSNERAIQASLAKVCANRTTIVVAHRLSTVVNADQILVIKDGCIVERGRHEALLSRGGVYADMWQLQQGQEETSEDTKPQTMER
Sequence of Integrin beta-1 (Homo sapiens) + Integrin alpha-4 (Homo sapiens) (P05556 whole entry, looked up): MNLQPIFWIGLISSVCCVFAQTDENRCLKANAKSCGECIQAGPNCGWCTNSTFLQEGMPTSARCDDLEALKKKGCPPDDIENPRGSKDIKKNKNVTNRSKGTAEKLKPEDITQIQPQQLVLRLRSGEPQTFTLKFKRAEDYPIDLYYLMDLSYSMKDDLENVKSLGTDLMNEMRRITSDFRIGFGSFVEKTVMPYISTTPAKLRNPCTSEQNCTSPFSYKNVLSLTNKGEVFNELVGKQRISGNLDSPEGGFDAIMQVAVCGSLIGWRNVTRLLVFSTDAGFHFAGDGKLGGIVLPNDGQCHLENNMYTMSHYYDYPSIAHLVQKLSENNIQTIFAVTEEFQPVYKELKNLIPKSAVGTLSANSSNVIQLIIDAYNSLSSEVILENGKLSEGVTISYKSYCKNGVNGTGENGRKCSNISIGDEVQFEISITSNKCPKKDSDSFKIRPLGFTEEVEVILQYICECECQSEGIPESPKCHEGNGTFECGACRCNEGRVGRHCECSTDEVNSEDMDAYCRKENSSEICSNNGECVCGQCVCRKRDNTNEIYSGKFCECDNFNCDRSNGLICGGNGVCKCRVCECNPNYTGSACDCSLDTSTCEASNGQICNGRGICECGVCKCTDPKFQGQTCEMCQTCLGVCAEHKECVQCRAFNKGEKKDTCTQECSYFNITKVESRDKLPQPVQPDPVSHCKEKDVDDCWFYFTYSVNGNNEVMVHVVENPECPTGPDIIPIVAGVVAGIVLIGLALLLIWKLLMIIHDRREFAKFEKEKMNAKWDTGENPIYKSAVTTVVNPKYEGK
Sequence of Integrin beta-1 (Homo sapiens) + Integrin alpha-4 (Homo sapiens) (P13612 whole entry, looked up): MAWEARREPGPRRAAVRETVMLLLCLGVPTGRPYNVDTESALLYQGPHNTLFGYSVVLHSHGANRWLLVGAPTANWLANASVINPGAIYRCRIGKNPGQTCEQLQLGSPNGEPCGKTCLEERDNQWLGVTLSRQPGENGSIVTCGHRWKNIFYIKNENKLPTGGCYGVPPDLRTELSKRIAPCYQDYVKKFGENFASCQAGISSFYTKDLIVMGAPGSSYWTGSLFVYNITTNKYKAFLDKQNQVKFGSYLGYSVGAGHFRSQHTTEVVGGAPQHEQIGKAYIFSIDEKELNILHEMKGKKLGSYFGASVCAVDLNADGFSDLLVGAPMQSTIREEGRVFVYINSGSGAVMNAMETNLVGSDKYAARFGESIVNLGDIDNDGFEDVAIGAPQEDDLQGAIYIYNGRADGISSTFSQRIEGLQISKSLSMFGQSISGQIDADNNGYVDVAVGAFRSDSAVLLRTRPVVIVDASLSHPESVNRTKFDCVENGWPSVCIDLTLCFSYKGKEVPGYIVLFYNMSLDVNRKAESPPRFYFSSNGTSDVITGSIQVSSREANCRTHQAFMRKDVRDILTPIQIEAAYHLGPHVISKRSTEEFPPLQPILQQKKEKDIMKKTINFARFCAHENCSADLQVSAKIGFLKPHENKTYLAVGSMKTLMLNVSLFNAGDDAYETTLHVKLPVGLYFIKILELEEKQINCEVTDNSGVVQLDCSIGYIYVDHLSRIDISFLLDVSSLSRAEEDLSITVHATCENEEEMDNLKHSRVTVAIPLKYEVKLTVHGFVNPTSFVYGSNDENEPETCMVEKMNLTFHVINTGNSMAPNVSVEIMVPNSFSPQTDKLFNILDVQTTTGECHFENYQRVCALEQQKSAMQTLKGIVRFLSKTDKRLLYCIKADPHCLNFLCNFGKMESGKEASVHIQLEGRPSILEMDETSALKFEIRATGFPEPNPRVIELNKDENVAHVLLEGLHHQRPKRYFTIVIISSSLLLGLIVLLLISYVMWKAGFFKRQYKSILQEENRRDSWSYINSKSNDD
Sequence of AP-2 complex subunit beta (Homo sapiens) (P63010 whole entry, looked up, the tested form may be a part, one chain of several): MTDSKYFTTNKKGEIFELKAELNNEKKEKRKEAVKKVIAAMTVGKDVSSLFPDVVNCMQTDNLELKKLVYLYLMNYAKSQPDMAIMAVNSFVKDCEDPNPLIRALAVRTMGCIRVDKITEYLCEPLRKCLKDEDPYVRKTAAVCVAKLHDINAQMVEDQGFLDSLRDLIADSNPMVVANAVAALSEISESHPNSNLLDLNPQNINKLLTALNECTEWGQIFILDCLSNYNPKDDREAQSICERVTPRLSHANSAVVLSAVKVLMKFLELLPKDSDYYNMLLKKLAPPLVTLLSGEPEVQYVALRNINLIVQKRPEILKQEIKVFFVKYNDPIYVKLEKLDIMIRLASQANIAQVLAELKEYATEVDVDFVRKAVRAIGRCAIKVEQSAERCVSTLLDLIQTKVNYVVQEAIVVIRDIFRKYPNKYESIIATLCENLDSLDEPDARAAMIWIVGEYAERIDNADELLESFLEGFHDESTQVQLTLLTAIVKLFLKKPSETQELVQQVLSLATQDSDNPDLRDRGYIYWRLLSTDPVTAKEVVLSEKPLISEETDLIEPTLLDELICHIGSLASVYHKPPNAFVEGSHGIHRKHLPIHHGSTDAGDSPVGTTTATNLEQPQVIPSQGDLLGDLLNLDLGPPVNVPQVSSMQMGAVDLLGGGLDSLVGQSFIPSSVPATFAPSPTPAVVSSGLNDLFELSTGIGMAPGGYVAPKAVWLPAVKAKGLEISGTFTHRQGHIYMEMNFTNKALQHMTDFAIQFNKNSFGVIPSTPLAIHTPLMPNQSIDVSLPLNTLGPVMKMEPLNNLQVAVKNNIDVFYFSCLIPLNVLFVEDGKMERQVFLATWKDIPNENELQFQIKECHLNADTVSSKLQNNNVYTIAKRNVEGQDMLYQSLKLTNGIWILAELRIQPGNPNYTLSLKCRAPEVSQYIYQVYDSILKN
Sequence of Beta-adrenergic receptor kinase 1 (Homo sapiens) (P25098 whole entry, looked up): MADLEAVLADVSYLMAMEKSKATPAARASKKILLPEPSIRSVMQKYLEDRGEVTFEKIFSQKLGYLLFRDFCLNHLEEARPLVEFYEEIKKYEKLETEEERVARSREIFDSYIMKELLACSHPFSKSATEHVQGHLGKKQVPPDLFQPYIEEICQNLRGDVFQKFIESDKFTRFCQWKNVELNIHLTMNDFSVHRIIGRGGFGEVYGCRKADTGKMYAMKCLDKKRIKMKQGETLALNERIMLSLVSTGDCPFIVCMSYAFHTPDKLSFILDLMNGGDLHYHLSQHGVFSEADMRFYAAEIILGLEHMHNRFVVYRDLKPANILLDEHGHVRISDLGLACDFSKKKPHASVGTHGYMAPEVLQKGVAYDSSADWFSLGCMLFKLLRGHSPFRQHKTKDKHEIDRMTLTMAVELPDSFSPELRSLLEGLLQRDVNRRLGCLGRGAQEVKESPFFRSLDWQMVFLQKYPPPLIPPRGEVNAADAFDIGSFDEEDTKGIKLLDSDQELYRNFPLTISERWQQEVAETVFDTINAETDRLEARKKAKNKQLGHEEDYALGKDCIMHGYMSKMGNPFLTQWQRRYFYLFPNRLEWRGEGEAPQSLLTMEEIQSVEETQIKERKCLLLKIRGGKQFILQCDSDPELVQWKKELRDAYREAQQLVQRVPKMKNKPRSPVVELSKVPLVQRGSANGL

As for `COc1ccc(CNCCC(c2ccc(F)cc2)c2ccc(OC(C)C)cc2)cc1OC` (stereo not drawn), the percent of DMSO control GFP in assay [1] is 97.9% (inactive). In addition, the GFP response vs DMSO in assay [2] was 105% (inactive); in assay [4], 119% (inactive). The percent response of DMSO control in assay [3] was 105% (inactive). In assay [5], the GFP response, % of DMSO was 110% (inactive). The double positive events in assay [6] is 66.1%. Moreover, in assay [6], the vesicle binding response was 227% (inactive). Also, the inhibition was 64.5% (active) in assay [7], 38.1% (inactive) in [11] and -1% (inactive) in assay [15]. Also, in [8], the superoxide response (% of plate) was 91.3% (inactive). Besides, the aptamer binding inhibition in assay [9] was -14% (inactive). In addition, the response was 24.3% (inactive) in [10] and 0.54% (inactive) in assay [12]. For the same molecule, the binding (% of control) in assay [13] was 113% (inactive). Moreover, the efflux inhibition (fraction of control) in assay [14] was -0.04 (inactive). The differentiation response in [16] was 2.89% (inactive).

Regarding `COc1ccc(C2CC(c3ccc([N+](=O)[O-])cc3)=NN2C(=O)c2ccccc2)cc1OC` (stereo not drawn), the percent of DMSO control GFP in assay [1] is 97.1% (inactive). Also, the GFP response vs DMSO is 101% (inactive) in assay [2] and 108% (inactive) in assay [4]. The percent response of DMSO control in [3] is 97% (inactive). Besides, the GFP response, % of DMSO in assay [5] is 116% (inactive). In addition, the double positive events in assay [6] came out at 64.6%. Further, in assay [6], the vesicle binding response is 211% (inactive). Moreover, the inhibition in [7] was 13.4% (inactive); in [11], 65.2% (active); in assay [15], 0% (inactive). For the same molecule, the superoxide response (% of plate) in assay [8] is 79.1% (inactive). Besides, the aptamer binding inhibition in assay [9] was 4% (inactive). The response in [10] was 6.46% (inactive); in assay [12] it was -0.24% (inactive). The binding (% of control) in assay [13] was 92.9% (inactive). The efflux inhibition (fraction of control) in assay [14] is 0.59 (active). Also, in assay [16], the differentiation response is -12.9% (inactive).

With `CN(C)CCC(c1ccc(Cl)cc1)c1ccccn1` (stereo not drawn), the percent of DMSO control GFP in [1] is 99% (inactive). For the same molecule, the results for the GFP response vs DMSO in assay [2] and in assay [4] were 120% (inactive) and 78.7% (inactive), respectively. In addition, the percent response of DMSO control in assay [3] is 108% (inactive). Moreover, the GFP response, % of DMSO in [5] is 87.5% (inactive). Moreover, in [6], the double positive events came out at 56.3%. In assay [6], the vesicle binding response is 215% (inactive). For the same molecule, the figures for the inhibition in assay [7], in assay [11] and in assay [15] were -7.12% (inactive), 4.35% (inactive) and 7% (inactive), respectively. For the same molecule, in [8], the superoxide response (% of plate) was 94% (inactive). Moreover, the aptamer binding inhibition in [9] was -7% (inactive). Besides, the response in assay [10] was -9.09% (inactive); in assay [12] it was 18.1% (active). In addition, the binding (% of control) in assay [13] was 107% (inactive). Moreover, the efflux inhibition (fraction of control) in [14] was 0.05 (inactive). Further, in assay [16], the differentiation response is 37.7% (inactive).

As to `COc1ccc(C(=O)CC2OC(=O)c3c2ccc(OC)c3OC)cc1` (stereo not drawn), the percent of DMSO control GFP in [1] was 106% (inactive). Besides, the GFP response vs DMSO in assay [2] is 100% (inactive); in assay [4], 99.9% (inactive). The percent response of DMSO control in [3] was 106% (inactive). Also, the GFP response, % of DMSO in assay [5] was 104% (inactive). Further, the double positive events in [6] was 63%. Moreover, the vesicle binding response in assay [6] is 256% (inactive). Further, the inhibition in [7] was 4.73% (inactive); in assay [11], -3.63% (inactive); in [15] it was 8% (inactive). Besides, the superoxide response (% of plate) in assay [8] is 107% (inactive). Moreover, the aptamer binding inhibition in assay [9] is 2% (inactive). In addition, the response was -6.79% (inactive) in [10] and -4.39% (inactive) in assay [12]. Further, the binding (% of control) in assay [13] was 95.8% (inactive). For the same molecule, the efflux inhibition (fraction of control) in assay [14] is -0.01 (inactive). Also, in [16], the differentiation response was -2.69% (inactive).

The term inhibition denotes the change of the read-out against control, counted positive when it falls.

The values above are taken from PubChem BioAssay.
